Experimental data published in PubChem BioAssay AID1159580 (chemical genetic matrix, 2015).
The whole screen tested about 5,500 compounds, of which about 2,000 (36%) were called active. Not shown: some 18% with an inconclusive outcome. No stated cut-off is given here; in the data, active means normalized growth mostly below about 0.91 (no sharp cut-off); inconclusive means no clear call, values can overlap the other calls; inactive means mostly above about 0.92. Some of the results follow.

Test: chemical genetic growth profiling, strain panel (AID 1159580);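 further: tested at 20 µM; growth read once vehicle control cultures reached saturation at 30 °C; 1 = growth at the plate median or of vehicle wells; lower values mean less growth of the strain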
Details: S. cerevisiae deletion strains, growth OD

Measured: normalized growth

C/C(=C\C(=O)OCCCCCCCCC(=O)O)C[C@@H]1OC[C@H](C[C@@H]2O[C@H]2[C@@H](C)[C@H](C)O)[C@@H](O)[C@H]1O
active: locus YLR113W, strain HOG1, hits give low values 0.827
inactive: locus YAL021C, strain ccr4, hits give low values 0.96 | locus YAL026C, strain drs2, hits give low values 0.958 | locus YAL030W, strain snc1, hits give low values 0.96 | locus YBL061C, strain skt5, hits give low values 0.987 | locus YBR009C, strain hhf1, hits give low values 0.961 | locus YBR023C, strain chs3, hits give low values 0.979 | locus YBR171W, strain sec66, hits give low values 0.929 | locus YBR231C, strain swc5, hits give low values 0.938 | locus YBR279W, strain paf1, hits give low values 0.986 | locus YCL011C, strain gbp2, hits give low values 0.972 | locus YCL016C, strain dcc1, hits give low values 0.967 | locus YCL061C, strain MRC1, hits give low values 0.965 | locus YCL069W, strain vba3, hits give low values 0.957 | locus YCR088W, strain abp1, hits give low values 0.952 | locus YDL005C, strain med2, hits give low values 0.973 | locus YDL040C, strain nat1, hits give low values 0.982 | locus YDR001C, strain nth1, hits give low values 0.956 | locus YDR069C, strain doa4, hits give low values 0.982 | locus YDR137W, strain rgp1, hits give low values 0.99 | locus YDR159W, strain sac3, hits give low values 0.936 | locus YDR195W, strain ref2 0.964 | locus YDR297W, strain sur2, hits give low values 0.988 | locus YDR334W, strain swr1, hits give low values 0.951 | locus YDR335W, strain msn5, hits give low values 0.963 | locus YDR392W, strain spt3, hits give low values 0.941 | locus YEL003W, strain gim4, hits give low values 0.969 | locus YEL037C, strain rad23, hits give low values 0.968 | locus YEL061C, strain CIN8 (second series), hits give low values 0.967 | locus YER015W, strain faa2, hits give low values 0.99 | locus YER016W, strain bim1, hits give low values 0.974 | locus YER111C, strain swi4, hits give low values 0.93 | locus YER155C, strain BEM2 (second series), hits give low values 0.959 | locus YFR010W, strain ubp6, hits give low values 0.984 | locus YGL167C, strain pmr1, hits give low values 0.973 | locus YGL173C, strain kem1, hits give low values 0.979 | locus YGL227W, strain vid30, hits give low values 0.965 | locus YGL240W, strain doc1, hits give low values 1.01 | locus YGL253W, strain hxk2, hits give low values 0.912 | locus YHR013C, strain ard1, hits give low values 0.985 | locus YHR027C, strain rpn1, hits give low values 0.987 | locus YHR030C, strain SLT2, hits give low values 0.895 | locus YHR079C, strain IRE1, hits give low values 0.919 | locus YHR142W, strain chs7, hits give low values 0.98 | locus YJL092W, strain hpr5, hits give low values 0.96 | locus YJL095W, strain BCK1 (second series), hits give low values 0.965 | locus YJL095W, strain BCK1, hits give low values 0.898 | locus YJL115W, strain asf1, hits give low values 0.954 | locus YJL129C, strain trk1, hits give low values 0.993 | locus YJL154C, strain vps35, hits give low values 0.968 | locus YJL164C, strain tpk1, hits give low values 0.98 | locus YJL166W, strain qcr8, hits give low values 1 | locus YJL187C, strain SWE1, hits give low values 0.976 | locus YJR066W, strain TOR1, hits give low values 0.916 | locus YKL160W, strain elf1, hits give low values 0.982 | locus YKR026C, strain gcn3, hits give low values 0.931 | locus YKR091W, strain srl3, hits give low values 0.971 | locus YLL001W, strain dnm1, hits give low values 0.949 | locus YLL026W, hits give low values 0.971 | locus YLL041C, strain sdh2, hits give low values 0.965 | locus YLR027C, strain aat2, hits give low values 0.965 | locus YLR221C, strain rsa3, hits give low values 0.982 | locus YLR258W, strain gsy2, hits give low values 0.968 | locus YLR262C, strain YPT6 (second series), hits give low values 0.962 | locus YLR320W, strain mms22, hits give low values 0.968 | locus YLR342W, strain FKS1, hits give low values 0.953 | locus YLR357W, strain rsc2, hits give low values 0.977 | locus YLR370C, strain arc18, hits give low values 0.957 | locus YLR384C, strain iki3, hits give low values 0.952 | locus YML120C, strain ndi1, hits give low values 0.979 | locus YMR058W, strain fet3, hits give low values 0.989 | locus YMR125W, strain sto1, hits give low values 0.962 | locus YMR129W, hits give low values 0.974 | locus YMR205C, strain PFK2, hits give low values 0.896 | locus YMR231W, strain pep5, hits give low values 0.961 | locus YNL071W, strain lat1, hits give low values 0.989 | locus YNL183C, strain NPR1, hits give low values 0.89 | locus YNL209W, strain ssb2, hits give low values 1 | locus YNL248C, strain rpa49, hits give low values 1.02 | locus YNL322C, strain KRE1 (second series), hits give low values 0.947 | locus YNR049C, strain mso1, hits give low values 0.951 | locus YOR001W, strain rrp6, hits give low values 0.991 | locus YOR070C, strain gyp1, hits give low values 0.969 | locus YOR080W, strain dia2, hits give low values 0.948 | locus YOR083W, strain WHI5, hits give low values 0.996 | locus YOR106W, strain vam3, hits give low values 0.979 | locus YOR231W, strain MKK1, hits give low values 0.904 | locus YOR265W, strain rbl2, hits give low values 0.982 | locus YOR270C, strain vph1, hits give low values 0.987 | locus YOR290C, strain snf2, hits give low values 0.979 | locus YPL051W, strain arl3, hits give low values 0.984 | locus YPL078C, strain atp4, hits give low values 1 | locus YPL106C, strain sse1, hits give low values 0.906 | locus YPL240C, strain hsp82, hits give low values 0.975 | locus YPL256C, strain CLN2, hits give low values 0.911
